# Experimental data taken from PubChem BioAssay.
# For some of these results: Measured potencies and affinities stand elsewhere. Calls of active or inactive are those of the source. Unless noted, the rule behind the calls is not given here.
# How the values were obtained:
# F380Y = assay: BK channel mutant inhibitors and activators – cell-based, U2OS BacMam, thallium flux, beta subunits, selectivity assay, profiling panel (AID 1259406;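 active = thallium flux through the channel raised or lowered by more than 3 SD from vehicle-only wells, actives on both sides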;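 note: initial slope of Thallos dye fluorescence rise after thallium is added; log ratio against the mean of 0.3% DMSO vehicle wells on the same plate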); conditions: U2OS BacMam BK variants, at 30 µM
# F380Y/beta1 = assay: as above; conditions: U2OS BacMam BK variants, at 30 µM
# F380Y/beta2Delta = assay: as above; conditions: U2OS BacMam BK variants, at 30 µM
# F380Y/beta4 = assay: as above; conditions: U2OS BacMam BK variants, at 30 µM
# [1] = target: Calcium-activated potassium channel subunit alpha-1 (Homo sapiens) + Leucine-rich repeat-containing protein 26 (Homo sapiens) (UniProt Q12791+Q2I0M4); assay: as above; conditions: U2OS BacMam BK variants, F380Y/Slo1WT/gamma1, at 30 µM
# R275C = assay: as above; conditions: U2OS BacMam BK variants, at 30 µM
# R275C/beta1 = assay: as above; conditions: U2OS BacMam BK variants, at 30 µM
# R275C/beta2Delta = assay: as above; conditions: U2OS BacMam BK variants, at 30 µM
# R275C/beta4 = assay: as above; conditions: U2OS BacMam BK variants, at 30 µM
# R275C/Slo1WT/beta2 = assay: as above; conditions: U2OS BacMam BK variants, at 30 µM
# [2] = antimalarial activity against Dd2 strain (AID 2302;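 active = growth inhibition above 50% at the single 2 µM test dose, taken to imply half-maximal potency below 2 µM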;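 note: 0% = DMSO untreated growth and 100% = chloroquine plus artemisinin killed control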); conditions: P. falciparum Dd2 in RBCs, LDH growth readout, 72 h; at 2 µM; hits give high values
# [3] = human hepatoma cell viability loss – ATP luminescence, cytotoxicity control for P. falciparum antimalarial project, primary screen (AID 2303;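 active = inhibition above 50%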;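 note: 0% = DMSO wells and 100% = digitonin-killed cells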); conditions: HepG2 viability, 24-48 h, at 10 µM, hits give high values
# [4] = target: L-lactate dehydrogenase (Plasmodium falciparum (isolate CDC / Honduras)) (UniProt Q27743); assay: PfLDH activity inhibition – cell lysate, 3D7 strain, counter-screen for P. falciparum growth inhibition project (AID 2304);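 note: 0% = vehicle and 100% = reference inhibitor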; conditions: P. falciparum 3D7 crude extract, LDH APAD/NBT absorbance; at 2 µM; hits give high values
# [5] = inhibition of 3D7 malaria parasite growth – strain 3D7 (AID 2306);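 note: 0% = DMSO wells and 100% = chloroquine plus artemisinin control wells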; conditions: P. falciparum 3D7 erythrocytic growth, LDH absorbance, 72 h; at 2 µM; hits give high values
# [6] = target: Calcium-dependent protein kinase 1 (Plasmodium falciparum (isolate 3D7)) (UniProt P62344); assay: PfCDPK1 kinase inhibitors, biochemical, TCAMS library (AID 1159585; cut-off not given, nearly all actives have IC50 up to about 0.98 µM;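 note: inhibitors leave more ATP so luminescence rises with inhibition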); conditions: recombinant PfCDPK1, Kinase-Glo ATP depletion luminescence
# [7] = target: Plasmodium falciparum protein kinase 6 (PK6, PF3D7_1337100) (UniProt Q8IDW1); assay: PfPK6 kinase inhibitors, biochemical, TCAMS library (AID 1159586); conditions: recombinant PfPK6, Kinase-Glo ATP depletion luminescence
# [8] = target: Protein kinase 7 (PK7), Plasmodium falciparum 3D7 (PF3D7_0213400) (UniProt Q7YTF7); assay: inhibition of Plasmodium PK7 catalytic activity – biochemical, TCAMS antimalarial set, Kinase-Glo luminescence (AID 1159587); conditions: recombinant PfPK7, Kinase-Glo ATP depletion luminescence
# [9] = target: Calcium-dependent protein kinase 4 (Plasmodium falciparum (isolate 3D7)) (UniProt Q8IBS5); assay: PfCDPK4 kinase inhibitors, biochemical, TCAMS library (AID 1159588; cut-off not given, nearly all actives have IC50 up to about 0.91 µM); conditions: recombinant PfCDPK4, Kinase-Glo ATP depletion luminescence
# Sequence of Calcium-dependent protein kinase 4 (Plasmodium falciparum (isolate 3D7)) (Q8IBS5 whole entry, looked up): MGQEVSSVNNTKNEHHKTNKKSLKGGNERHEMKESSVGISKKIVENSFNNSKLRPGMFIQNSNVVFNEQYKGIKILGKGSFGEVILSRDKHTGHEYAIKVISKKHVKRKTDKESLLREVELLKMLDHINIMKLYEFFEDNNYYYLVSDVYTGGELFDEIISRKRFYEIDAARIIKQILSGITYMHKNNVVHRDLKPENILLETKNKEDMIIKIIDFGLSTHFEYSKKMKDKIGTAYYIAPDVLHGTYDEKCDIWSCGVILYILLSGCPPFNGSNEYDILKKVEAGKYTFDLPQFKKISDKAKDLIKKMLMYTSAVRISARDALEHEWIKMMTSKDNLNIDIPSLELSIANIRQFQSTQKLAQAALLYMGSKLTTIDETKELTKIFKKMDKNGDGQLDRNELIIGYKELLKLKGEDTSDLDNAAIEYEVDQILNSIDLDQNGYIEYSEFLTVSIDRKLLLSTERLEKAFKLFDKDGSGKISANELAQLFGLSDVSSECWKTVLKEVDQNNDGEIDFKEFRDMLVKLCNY
# Sequence of Calcium-dependent protein kinase 1 (Plasmodium falciparum (isolate 3D7)) (P62344 whole entry, looked up): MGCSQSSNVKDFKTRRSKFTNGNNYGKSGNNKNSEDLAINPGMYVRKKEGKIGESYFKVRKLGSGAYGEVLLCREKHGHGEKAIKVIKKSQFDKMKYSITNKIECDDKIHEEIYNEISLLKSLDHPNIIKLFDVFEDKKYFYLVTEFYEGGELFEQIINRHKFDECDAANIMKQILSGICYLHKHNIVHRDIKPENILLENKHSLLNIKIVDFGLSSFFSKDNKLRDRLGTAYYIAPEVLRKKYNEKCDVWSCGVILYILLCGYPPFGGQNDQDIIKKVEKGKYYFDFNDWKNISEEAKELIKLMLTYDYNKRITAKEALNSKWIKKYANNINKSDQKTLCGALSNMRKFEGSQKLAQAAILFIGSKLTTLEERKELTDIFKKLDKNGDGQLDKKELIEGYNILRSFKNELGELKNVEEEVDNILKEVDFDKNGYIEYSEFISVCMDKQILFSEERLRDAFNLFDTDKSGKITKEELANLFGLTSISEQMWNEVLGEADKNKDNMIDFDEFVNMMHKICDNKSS
# Sequence of Protein kinase 7 (PK7), Plasmodium falciparum 3D7 (PF3D7_0213400) (Q7YTF7 1-343): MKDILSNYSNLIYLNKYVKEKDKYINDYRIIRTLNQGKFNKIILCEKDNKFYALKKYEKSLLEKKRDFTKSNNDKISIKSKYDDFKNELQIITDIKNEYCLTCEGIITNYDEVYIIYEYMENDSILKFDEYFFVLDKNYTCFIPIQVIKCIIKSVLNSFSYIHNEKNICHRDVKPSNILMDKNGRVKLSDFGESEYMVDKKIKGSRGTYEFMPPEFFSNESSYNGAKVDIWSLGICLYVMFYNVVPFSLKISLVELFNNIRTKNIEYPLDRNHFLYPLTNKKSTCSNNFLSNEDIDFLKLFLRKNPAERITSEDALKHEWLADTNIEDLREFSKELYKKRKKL
# Sequence of Plasmodium falciparum protein kinase 6 (PK6, PF3D7_1337100) (Q8IDW1 1-305): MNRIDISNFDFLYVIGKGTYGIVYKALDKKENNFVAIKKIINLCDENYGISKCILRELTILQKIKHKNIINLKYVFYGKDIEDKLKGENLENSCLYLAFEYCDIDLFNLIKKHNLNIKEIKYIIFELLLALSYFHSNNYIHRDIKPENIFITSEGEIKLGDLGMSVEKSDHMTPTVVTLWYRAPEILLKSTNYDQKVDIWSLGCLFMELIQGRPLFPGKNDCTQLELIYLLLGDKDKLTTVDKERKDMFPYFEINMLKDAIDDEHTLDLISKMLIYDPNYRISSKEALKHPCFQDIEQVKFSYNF
# Sequence of L-lactate dehydrogenase (Plasmodium falciparum (isolate CDC / Honduras)) (Q27743 whole entry, looked up): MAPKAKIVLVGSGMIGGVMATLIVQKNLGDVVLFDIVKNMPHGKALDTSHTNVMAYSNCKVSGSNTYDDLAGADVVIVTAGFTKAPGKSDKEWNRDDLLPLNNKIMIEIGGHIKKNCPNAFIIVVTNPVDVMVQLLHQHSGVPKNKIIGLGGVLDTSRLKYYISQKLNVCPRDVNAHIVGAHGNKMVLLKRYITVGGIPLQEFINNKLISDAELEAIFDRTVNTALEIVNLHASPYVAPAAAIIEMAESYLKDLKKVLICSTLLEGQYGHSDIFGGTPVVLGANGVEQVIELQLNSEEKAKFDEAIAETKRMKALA
# Sequence of Calcium-activated potassium channel subunit alpha-1 (Homo sapiens) + Leucine-rich repeat-containing protein 26 (Homo sapiens) (Q2I0M4 whole entry, looked up, one chain of several): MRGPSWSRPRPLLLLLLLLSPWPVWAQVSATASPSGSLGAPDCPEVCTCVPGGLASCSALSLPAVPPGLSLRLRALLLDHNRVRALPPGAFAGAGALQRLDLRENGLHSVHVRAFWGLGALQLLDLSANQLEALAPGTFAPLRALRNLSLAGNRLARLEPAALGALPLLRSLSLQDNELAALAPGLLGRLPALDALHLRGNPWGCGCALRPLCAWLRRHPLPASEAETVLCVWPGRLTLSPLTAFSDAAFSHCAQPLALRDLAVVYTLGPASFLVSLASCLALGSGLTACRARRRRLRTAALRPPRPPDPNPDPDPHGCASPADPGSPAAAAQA
smiles,measurement,setting,value
Cc1ccc(S(=O)(=O)N2CN3CCN(C3)C2)cc1,log fold change Tl+ flux,F380Y,-0.028 (inactive)
same,log fold change Tl+ flux,F380Y/beta1,-0.0265 (inactive)
same,log fold change Tl+ flux,F380Y/beta2Delta,-0.0357 (inactive)
same,log fold change Tl+ flux,F380Y/beta4,0.048 (inactive)
same,log fold change Tl+ flux,[1],0.0134 (inactive)
same,log fold change Tl+ flux,R275C,0.0146 (inactive)
same,log fold change Tl+ flux,R275C/beta1,-0.00993 (inactive)
same,log fold change Tl+ flux,R275C/beta2Delta,-0.021 (inactive)
same,log fold change Tl+ flux,R275C/beta4,-0.0275 (inactive)
same,log fold change Tl+ flux,R275C/Slo1WT/beta2,0.0283 (inactive)
N#Cc1ccc(N(CCCO)Cc2ccccc2C(F)(F)F)cc1C(F)(F)F,growth inhibition,[2],23% (inactive)
same,inhibition,[3],7% (inactive)
same,inhibition,[4],-5% (inactive)
same,growth inhibition,[5],91% (active)
same,outcome,[6],inactive
same,outcome,[7],inactive
same,outcome,[8],inactive
same,outcome,[9],inactive
CN(c1cc(NC(=O)c2ccc(F)cc2)ccn1)C1CCN(Cc2cccc(F)c2)CC1,growth inhibition,[2],97% (active)
same,inhibition,[3],13% (inactive)
same,inhibition,[4],5% (inactive)
same,growth inhibition,[5],100% (active)
same,outcome,[6],inactive
same,outcome,[7],inactive
same,outcome,[8],inactive
same,outcome,[9],inactive
Cc1ccc(CC(C)(C)NCC(O)c2cccc(C(F)(F)F)c2)cc1 (stereo unspecified),growth inhibition,[2],92% (active)
same,inhibition,[3],19% (inactive)
same,inhibition,[4],2% (inactive)
same,growth inhibition,[5],97% (active)
same,outcome,[6],inactive
same,outcome,[7],inactive
same,outcome,[8],inactive
same,outcome,[9],inactive
CN(C)CCCOc1ccc(CN2CCC(c3c[nH]c4ccc(NCC5CCCCC5)cc34)CC2)cc1,growth inhibition,[2],99% (active)
same,inhibition,[3],58% (active)
same,inhibition,[4],3% (inactive)
same,growth inhibition,[5],99% (active)
same,outcome,[6],inactive
same,outcome,[7],inactive
same,outcome,[8],inactive
same,outcome,[9],inactive
CN1CC(c2ccc(Cl)c(Cl)c2)OC1=N (stereo unspecified),growth inhibition,[2],3% (inactive)
same,inhibition,[4],2% (inactive)
same,growth inhibition,[5],99% (active)
same,outcome,[6],inactive
same,outcome,[7],inactive
same,outcome,[8],inactive
same,outcome,[9],inactive
COc1cc(NC(=O)c2nn(CCCN3CCC4(CC3)C(=O)NCN4c3ccccc3)cc2-c2ccc(Cl)c(Cl)c2)cc(OC)c1OC,growth inhibition,[2],75% (active)
same,inhibition,[3],-4% (inactive)
same,inhibition,[4],1% (inactive)
same,growth inhibition,[5],97% (active)
same,outcome,[6],inactive
same,outcome,[7],inactive
same,outcome,[8],inactive
same,outcome,[9],inactive
CCC1=C[C@@H]2CN(C1)Cc1c([nH]c3ccccc13)[C@@](C(=O)OC)(c1cc3c(cc1OC)N(C)[C@H]1[C@@](O)(C(=O)OC)[C@H](O)[C@]4(CC)C=CCN5CC[C@]31[C@@H]54)C2,growth inhibition,[2],99% (active)
same,inhibition,[4],-1% (inactive)
same,growth inhibition,[5],98% (active)
same,outcome,[6],inactive
same,outcome,[7],inactive
same,outcome,[8],inactive
same,outcome,[9],inactive
CC1=CC(=O)[C@@H](O)[C@]2(C)[C@H]3[C@@]4(O)OC[C@@]35[C@@H](C[C@@H]12)OC(=O)C[C@H]5[C@@H](C)[C@H]4O,growth inhibition,[2],98% (active)
same,inhibition,[3],38% (inactive)
same,inhibition,[4],4% (inactive)
same,growth inhibition,[5],99% (active)
same,outcome,[6],inactive
same,outcome,[7],inactive
same,outcome,[8],inactive
same,outcome,[9],inactive
CSC(=NCc1ccccc1Cl)NC(N)=N[N+](=O)[O-],log fold change Tl+ flux,F380Y,0.0102 (inactive)
same,log fold change Tl+ flux,F380Y/beta1,0.0433 (inactive)
same,log fold change Tl+ flux,F380Y/beta2Delta,0.00986 (inactive)
same,log fold change Tl+ flux,F380Y/beta4,0.0594 (inactive)
same,log fold change Tl+ flux,[1],0.0227 (inactive)
same,log fold change Tl+ flux,R275C,-0.0153 (inactive)
same,log fold change Tl+ flux,R275C/beta1,-0.0278 (inactive)
same,log fold change Tl+ flux,R275C/beta2Delta,0.0233 (inactive)
same,log fold change Tl+ flux,R275C/beta4,-0.0373 (inactive)
same,log fold change Tl+ flux,R275C/Slo1WT/beta2,-0.0343 (inactive)
CS(=O)(=O)Nc1ccc2c(C3CCN(CC4CCN(C(=O)/C=C/c5ccc(Cl)c(Cl)c5)CC4)CC3)c[nH]c2c1,growth inhibition,[2],70% (active)
same,inhibition,[3],28% (inactive)
same,inhibition,[4],-3% (inactive)
same,growth inhibition,[5],99% (active)
same,outcome,[6],inactive
same,outcome,[7],inactive
same,outcome,[8],inactive
same,outcome,[9],inactive
CCC(C)(C)N[C@@H](C)[C@@H](O)c1ccc(C(F)(F)F)cc1,growth inhibition,[2],90% (active)
same,inhibition,[4],2% (inactive)
same,growth inhibition,[5],97% (active)
same,outcome,[6],inactive
same,outcome,[7],inactive
same,outcome,[8],inactive
same,outcome,[9],inactive
Cc1ccc2c(C3=CCN(CCCCC4(C)C(=O)Nc5ccccc54)CC3)c(C)[nH]c2c1 (stereo unspecified),growth inhibition,[2],91% (active)
same,inhibition,[3],9% (inactive)
same,inhibition,[4],-3% (inactive)
same,growth inhibition,[5],95% (active)
same,outcome,[6],inactive
same,outcome,[7],inactive
same,outcome,[8],inactive
same,outcome,[9],inactive
CC[C@H]1CN2CC[C@@H]1C[C@H]2[C@H](O)c1cc(N2CCC(O)(c3ccccc3)CC2)nc2ccc(OC)cc12,growth inhibition,[2],98% (active)
same,inhibition,[3],14% (inactive)
same,inhibition,[4],-2% (inactive)
same,growth inhibition,[5],101% (active)
same,outcome,[6],inactive
same,outcome,[7],inactive
same,outcome,[8],inactive
same,outcome,[9],inactive
O=C(/C=C/c1ccc(F)c(C(F)(F)F)c1)N1CCC(CN2CCC(c3c[nH]c4ccccc34)CC2)CC1,growth inhibition,[2],1% (inactive)
same,inhibition,[3],23% (inactive)
same,inhibition,[4],2% (inactive)
same,growth inhibition,[5],98% (active)
same,outcome,[6],inactive
same,outcome,[7],inactive
same,outcome,[8],inactive
same,outcome,[9],inactive
O=C(NC1CCC(CN2CCC(c3c[nH]c4ccccc34)CC2)CC1)c1[nH]c(=O)[nH]c(=O)c1F (stereo unspecified),growth inhibition,[2],59% (active)
same,inhibition,[3],5% (inactive)
same,inhibition,[4],-2% (inactive)
same,growth inhibition,[5],99% (active)
same,outcome,[6],inactive
same,outcome,[7],inactive
same,outcome,[8],inactive
same,outcome,[9],inactive
NC(N)=NC(=O)Nc1ccc([N+](=O)[O-])c(Cl)c1,growth inhibition,[2],12% (inactive)
same,inhibition,[4],-10% (inactive)
same,growth inhibition,[5],90% (active)
same,outcome,[6],inactive
same,outcome,[7],inactive
same,outcome,[8],inactive
same,outcome,[9],inactive
